In ChEMBL document CHEMBL4513216, “Probing the Open Global Health Chemical Diversity Library for Multistage-Active Starting Points for Next-Generation Antimalarials” (ACS Infect Dis, 2020):
Among all 69,000 compounds or so, about 8,600 (12%) showed an effect of 50% or more. Only a selection was taken, and strong results are over-represented in it overall.

Each molecule was assayed on Plasmodium berghei (assay: Screen against P. berghei liver stage (PbLuc), transformed with Luciferase, at 10uM). Settings: tested at 10 uM.
Format: functional, HepG2

SMILES | INHIBITION
O=C(Nc1cn[nH]c1)c1ccncc1 | 35.95%
COc1ccccc1C(C)(C)NC(=O)c1cc(NC(C)=O)ccc1F | -52.3%
CC(C)Cc1cc(C(=O)NC(C)(C)CN2CCCCCC2)on1 | 58.7%
O=C(c1ccnnc1)N1CCC2(CC1)CN(c1ccccn1)CCO2 | 33.4%
Cc1nn(C)c2ncc(CN3CCN(c4ncccn4)CC3)cc12 | 7.3%
COC[C@@]12CCO[C@@H]1CCN(C(=O)c1ccc(F)c(F)c1)C2 | -30.6%
CN(C)C(=O)N1C[C@H]2CC[C@@H](C1)N(S(=O)(=O)c1cccnc1)C2 | -62.1%
COc1cc(-c2cccc3c2OC(CN)C3)cc(OC)c1OC (stereo not drawn) | 48%
COCc1nn(C(C)C)c2c1CCN(Cc1ccccn1)C2 | -18.4%
CC(C)c1ccc(OCC(=O)N2CCOCC2c2ncon2)cc1 (stereo not drawn) | -50.8%
Cc1nocc1C(=O)N1CCCC2(CCN(c3cnn(C)c3)C2=O)C1 (stereo not drawn) | 38.5%
Cc1nn(C)cc1C1CC(=O)Nc2c1cnn2C(C)C (stereo not drawn) | 48.4%
Cc1nn(C)c2ncc(NC(=O)N3CCNC(=O)C3)cc12 | -38%
FC(F)(F)c1ccc2nc([C@H]3CCN(C4CCCCC4)C3)[nH]c2c1 | 73.7%
Cc1ccnn1CCC(=O)N1CCCC1c1cc2cccnc2[nH]1 (stereo not drawn) | 6.26%
CCC(=O)NCCCn1c(-c2cccnc2C)cc2cccnc21 | 10.9%
O=C(c1cccnc1)N1CCCC(Cc2nccs2)C1 (stereo not drawn) | -9.27%
Cc1cccc(-c2nc(C)nn2CC(=O)NC(C)C2CC2)c1 (stereo not drawn) | 33.3%
Cc1cccc(C2(C(=O)NCC3CCN(CC(F)(F)F)C3)CCC2)c1 (stereo not drawn) | 5.03%
Cc1noc(C)c1CN(C)C(=O)NC(C)c1cccs1 (stereo not drawn) | -55.1%
Cn1ccc(C(=O)NC2CCC23CCN(C(=O)N2CCCC2)CC3)c1 (stereo not drawn) | 20.5%
Cc1cc(CN2CCN(c3nn4cc(C)nc4s3)CC2)on1 | 37%

SMILES | INHIBITION
CNC(=O)c1n[nH]c2c1C(c1cccc3[nH]ccc13)CC(=O)N2 (stereo not drawn) | 24.4%
COCCC(C)NC(=O)N1CCSC(C)(C)C1 (stereo not drawn) | 48.3%
CN(C)CCNC(=O)CCC1CCN(C(=O)c2ccc(O)cn2)CC1 | 26.8%
CN(C)C[C@@H]1C[C@@H]2CN(Cc3nccn3C)CC[C@@H]2N1CC1CC1 | 51.2%
NC(=O)CN1CCCC1c1cncc(Oc2ccc(Cl)cc2)n1 (stereo not drawn) | 13.5%
COc1ccc(-c2c(C)nn3c(=N)c(C#N)n[nH]c23)cc1 | 3.19%
CNCC1CCC(c2cc(CN(C)C(=O)c3cnccn3)n(C)n2)CC1 (stereo not drawn) | 25.8%
COCc1ccccc1NC(=O)c1ccoc1 | -80.7%
CCNC(=O)[C@@H]1C[C@H](NC(=O)Cn2ccnc2)CN1Cc1ccsc1 | 39.3%
CCc1c(NCc2ccc(F)cc2)cnn1CC(C)C | 22.6%
CN1C(=N)NC(=O)/C1=C/c1ccc(-c2ccc(Br)cc2)o1 | 10.1%
CCNC(=O)C(C)NC(=O)Nc1ccccc1SCC (stereo not drawn) | 5.17%
CCc1nnc2n1CCN(C(=O)c1cc3ccc(C)cc3[nH]1)C2 | 23.7%
CC(=O)N1CCC2(CC1)COC(COCc1ccccn1)C2 (stereo not drawn) | 14.6%
COc1ccc(OCc2nc(C(=O)N3CCCNC(=O)C3)co2)cc1 | 53.6%
CCc1cc(N[C@H]2CCC[C@H]2CO)n2nc(C)c(C)c2n1 | 16.3%
O=C(c1cc(Br)ccc1Cl)N1CCN(Cc2ccco2)CC1 | 36.9%
NC(=O)CCN(C(=O)c1cccc2c1OCO2)c1ccccc1 | 51.5%
Cc1nc(C)n(CC2CCCCN2Cc2ncc(C(C)(C)C)o2)n1 (stereo not drawn) | 31%
N#Cc1ccc(C(=O)NCCCNc2ccc(C(F)(F)F)cn2)cc1 | 42.7%
CCc1ncnc2c1CCN(Cc1nccs1)CC2 | -2.41%
CCc1nc(-c2ccnc(N3CCNCC3)n2)no1 | 29.6%

SMILES | INHIBITION
CC(C)c1nc(CN(C)C(=O)[C@H](N)Cc2ccc(Cl)cc2)cs1 | 17.2%
CO[C@@H]1CCN(Cc2cnn(C)c2)[C@@H]2CN(Cc3ccco3)C[C@@H]21 | 7.11%
Cc1cc(C)c(CNC(=O)C(C)Oc2cccc(C#N)c2)c(=O)[nH]1 (stereo not drawn) | 36.4%
CC(C)=CCN1CCN(Cc2nccn2C)[C@H]2CS(=O)(=O)C[C@H]21 | 23.9%
O=C(c1cc(C2CCCCN2C(=O)C2CCC2)n[nH]1)N1CCOCC1 (stereo not drawn) | -22.6%
CCN(C(=O)CN1CCCC1c1ccc(F)cc1)c1ccccc1C (stereo not drawn) | -55.1%
CCOc1ccccc1C(=O)NCCc1ccoc1 | 32.4%
CC(C)N1CCCC(C(=O)N2CCN(c3cccc(C(=O)O)c3)CC2)C1 (stereo not drawn) | 21.2%
Cc1nn(C)c(N(C)C)c1CNCc1cccnc1 | 40.7%
CCN1CCCN(S(=O)(=O)c2cnc3onc(C)c3c2)CC1 | 15.5%
CN1CCc2nnc(C3CCCN3S(=O)(=O)c3ccc(F)cc3)n2CC1 (stereo not drawn) | -9.08%
Cc1[nH]ccc1C(=O)NCc1ncoc1C | -17.3%
CCN1CCN(C)C2(CCN(Cc3ccsc3)CC2)C1=O | 17.4%
CS(=O)(=O)N1CC2(CCCN(CC3CC3)C2)Cc2ccccc21 (stereo not drawn) | 54.9%
O=C(Nc1ccccc1)C1CN(CC2CC2)CC12CCOCC2 (stereo not drawn) | 4.2%
CN(C)S(=O)(=O)c1ccc(-c2nc(C#N)c(NC3CC3)o2)o1 | 15.4%
COC(=O)c1ccc(N2CCN(C(=O)c3cnc(C)cn3)C(C)C2)cc1 (stereo not drawn) | 66.7%
CC(C)NC(=O)CNC(=O)c1csc(Cc2ccccc2F)n1 | -20.6%
O=C(C1SCCc2sccc21)N1CCC(O)CC1 (stereo not drawn) | 20.1%
Cc1noc([C@@]23CCO[C@@H]2CCN(S(=O)(=O)c2cccnc2)C3)n1 | 44.8%
Cc1ccc(N2CCN(C(=O)CN3C[C@H]4CC[C@@H]3C4)CC2=O)cc1 | 32.1%
CCN(CC)C(=O)Cn1c(=O)n(Cc2ccco2)c2ncccc21 | 51.5%

SMILES | INHIBITION
CNC(=O)NC(=O)CN1CCc2c(Br)ccc(F)c2C1 | -34.8%
Cc1nccn1-c1ccc(=O)n(CCNC(=O)c2ccncc2)n1 | 10.5%
Cc1cc(C)n(C2CN(CC(=O)N(C)Cc3cnn(C)c3)C2)n1 | 32.9%
CC(C)c1ncc2c(n1)CN(Cc1nc(-c3ccccn3)no1)CC2 | 28.8%
CCC(=O)N1CCC2(COCc3cnc(N4CCOCC4)nc32)C1 (stereo not drawn) | 57.9%
CC(C)c1noc(OCC(=O)N(C)C(C)C)n1 | -13.6%
Cc1nc(CN2C[C@@H](CN3CCOCC3)[C@@H](CO)C2)c2ccccn12 | 63.7%
O=C(CC1Cn2ncnc2NC1=O)Nc1ccccc1 (stereo not drawn) | -46.2%
Cc1nc(CNCc2cccc(OC34CCCN(CC3)C4)c2)n[nH]1 (stereo not drawn) | 31.15%
CN1CC2(CCN(Cc3cccnc3)CC2)c2cccc(F)c21 | -16.9%
CC(C)=CCN1C[C@@H]2CC[C@H]1CN(CCC(=O)NCc1ccco1)C2 | 29.7%
COc1cn(CC(=O)N2CCN(c3ccc(F)cc3)CC2)c(C)cc1=O | 39.6%
CN(C)Cc1nc2c(o1)CN(S(=O)(=O)c1cccs1)C2 | 34%
COC(=O)c1ccc(N2CCN(C(=O)c3cnccn3)C(C)C2)cc1 (stereo not drawn) | -23.8%
Cc1nc(CN(C)Cc2cnc(N3CCOCC3)s2)no1 | 32.1%
COc1ccc(-c2cn(CCn3c(C)cc(C)nc3=O)nn2)cn1 | 51.4%
Cc1cc(SCC(=O)O)nc2nn(CC(F)F)c(C)c12 | 96%
CCc1noc(C2CCCCN2C(=O)c2cccnc2)n1 (stereo not drawn) | -8.9%
Cc1cc(C(=O)N2CCc3nc(C4CCCCN4)ncc3C2)cs1 (stereo not drawn) | -17.7%
COc1cccc(C(O)CN2CCN(C(=O)CCC(C)C)CC2)c1 (stereo not drawn) | 55.4%
COCCN1CCC2(CC1)CC(NC(=O)COC)c1ccccc1O2 (stereo not drawn) | -13.4%
CCNC(=O)c1ccc(CNCc2c(C)nn(C)c2N(C)C)cc1 | 58.8%

SMILES | INHIBITION
CCN1CCN(C(=O)c2cc(NC(=O)c3ccccc3)n(C)n2)CC1 | 75.7%
C[C@@H](CO)Nc1cc(-c2cn[nH]c2)ncn1 | 20.4%
OCCN1CCN(Cc2coc(-c3cccc(Cl)c3)n2)CC1 | 33.3%
O=C(c1ccsc1)N1CCO[C@@H]2CN(Cc3ccccn3)CC[C@@H]2C1 | -31.3%
COCc1cc(CNC(=O)c2cccc3c2OCC3)n[nH]1 | 14.6%
Cc1ccc(CN2CCn3c(CNC(=O)c4cccn4C)cnc3C2)s1 | 54.7%
NC(=O)NCC1CCCCN1Cc1nc(-c2ccco2)no1 (stereo not drawn) | -31.1%
Cc1cc(CNC(=O)CC2CCN(C(C)C)CC2)n(C)n1 | 60.8%
CCc1ccc(C(=O)N2C[C@@H]3COC[C@@H](C(=O)NC)[C@@H]3C2)cc1 | 6.83%
NC(=O)c1cccc(CS(=O)(=O)CC(O)Cn2cccn2)c1 (stereo not drawn) | 4.41%
CC(C)c1cc(N2CC[C@H](F)C2)n2nccc2n1 | 65.7%
COCC1CCN(c2ccnc3ccsc23)C1 (stereo not drawn) | 79.5%
CCC(O)Cn1nc(-c2ccc(C(=O)O)cc2)cc1-c1ccc(F)cc1 (stereo not drawn) | 38.05%
CC(=O)N1CCN(C(=O)c2[nH]nnc2Nc2ccccc2F)CC1 | -1.45%
CC1CCN(c2ncc(-c3ccccc3F)c(-c3nccn3C)n2)CC1 | 72.05%
CSCC(=O)N1CCCN(c2ccncc2C)CC1 | 49.2%
Cc1cc(C)n(C2CN(CC(O)c3ccc(C(F)(F)F)cc3)C2)n1 (stereo not drawn) | -24.2%
CCCNC(=O)c1sc(Nc2ccc(Cl)cn2)nc1C | -19.7%
Cn1ccnc1CN1CCN(Cc2cc(C#N)ccc2F)CC1 | 35.3%
OCCN(Cc1ccncc1)CC1(c2ccc(Cl)cc2)CC1 | 46.2%
